Measured values reported in PubChem BioAssay (NCATS).
Several values for one entry are separate records, joined by “and”; a condition that tells them apart may be missing. Equal entries are not always repeated. Results filed as inconclusive are left out. Activity calls are given as the source filed them. Unless noted, the call rests on the fitted dose curve; in most records, active means well fitted curve in the direction sought with a large enough effect; inconclusive means small, poorly fitted or top-dose-only effect, or another doubt; inactive means no such curve, though single readings can be large; an effect the other way counts as inactive or inconclusive.

Legend:
[1] = Cell Viability - Hek293 (AID 427;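 active means compounds whose dose-response curve shows a full or clear partial loss of cell viability, called from curve shape rather than a numeric limit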;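 further: potency means the concentration at half of the fitted maximal effect; cells exposed to compound for 40 hours at 37 °C before reading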); conditions: qHTS
How it was run: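 qHTS, human embryonic kidney (adenovirus-transformed) cells; 40 hr cpd, 37 °C; CellTiter-Glo ATP luminescence. Norm: DMSO = 0, 100 uM tamoxifen = 100% inhibition. Hill-fit AC50.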

[2] = Cell Viability - SK-N-SH (AID 435; calls by dose curve;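 further: potency means the concentration at half of the fitted maximal effect; compound exposure lasted 40 h at 37 °C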); conditions: SK-N-SH neuroblastoma cell viability qHTS
How it was run: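 SK-N-SH neuroblastoma cells (1500/well) treated 40 h at 37 °C in complete medium; viability read as cellular ATP by CellTiter-Glo luminescence. Normalized to DMSO and 100 uM tamoxifen; AC50 from Hill fits of qHTS concentration-response.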

[3] = Cell Viability - N2a (AID 540); conditions: N2a mouse neuroblastoma cell viability; activity change, negative = cytotoxicity: at 92.2 µM (top of the series);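 further: plate controls were DMSO alone for no effect and tamoxifen control for full effect; nearly all actives have a fitted effect of over 45% in size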
How it was run: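 First, 1500 N2a cells per well incubate 5 hr at 37 °C; next, compounds are added and incubated 40 hr at 37 °C; finally CellTiter-Glo is added and luminescence read after 20 min, with AC50 derived by Hill modeling.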

[4] = Cell Viability - Renal Proximal Tubule (AID 545); conditions: renal proximal tubule cells viability, primary cells of rat origin; activity change, negative = cytotoxicity: at 91.7 µM (top of the series);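 further: 0% = DMSO only and -100% = 100 µM tamoxifen; nearly all actives have a fitted effect of over 40% in size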
How it was run: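 Rat renal proximal tubule primary cells, 1000/well, exposed to compounds for 40 hr at 37 °C in complete medium; cellular ATP read by CellTiter-Glo luminescence. AC50 from concentration-response fitted with standard Hill equation.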

[5] = Cell Viability - LYMP2-005 (AID 967); conditions: LYMP2-005 lymphoblastoid cell viability; series mostly up to 92.2 µM; further: potency means the concentration at half of the fitted maximal effect
How it was run: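 Human lymphoblastoid LYMP2-005 cells, 2,500 per well in complete medium, rested 5 h at 37C then compound-treated 24 h at 37C. Intracellular ATP read by CellTiter-Glo luminescence after 30 min at room temperature; AC50 from Hill-equation fits of concentration-response data.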

[6] = Cell Viability - LYMP2-009 (AID 968); conditions: LYMP2-009 lymphoblastoid cell viability; series mostly up to 92.2 µM; further: nearly all actives have a fitted effect of over 55% in size; further: potency means the concentration at half of the fitted maximal effect
[7] = Cell Viability - LYMP2-015 (AID 971); conditions: LYMP2-015 lymphoblastoid cell viability; series mostly up to 92.2 µM; further: nearly all actives have a fitted effect of over 55% in size; further: potency means the concentration at half of the fitted maximal effect
How it was run: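 Acute toxicity was scored as a concentration-dependent drop in intracellular ATP in lymphoblastoid cells after 24 hr compound exposure in complete medium. Detection used CellTiter-Glo luciferase luminescence.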

[8] = Cell Viability - LYMP2-017 (AID 972); conditions: LYMP2-017 lymphoblastoid cell viability; series mostly up to 92.2 µM;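 further: cells exposed to compound for 24 hours at 37 °C; nearly all actives have a fitted effect of over 55% in size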; further: potency means the concentration at half of the fitted maximal effect; on activity change, negative = cytotoxicity: on the % scale 0 is the no-effect control and ±100 the full control effect
How it was run: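 Steps: plate 2500 lymphoblastoid cells per well; incubate 5 hr at 37 C; add compound across a concentration series and incubate 24 hr at 37 C; add CellTiter-Glo and read luminescence after 30 min at room temperature; fit Hill curves for AC50.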

[9] = Cell Viability - LYMP2-019 (AID 973); conditions: LYMP2-019 lymphoblastoid cell line viability; series mostly up to 92.2 µM; further: nearly all actives have a fitted effect of over 55% in size; further: potency means the concentration at half of the fitted maximal effect;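 on activity change, negative = cytotoxicity: 0% = DMSO alone and full effect = 92 µM tetraoctylammonium bromide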
How it was run: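 Cells plated at 2500/well and allowed 5 hr at 37 C before compound addition. After 24 hr incubation, CellTiter-Glo reagent was added, plates sat 30 min at room temperature, and luminescence was recorded.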

[10] = Cell Viability - LYMP2-010 (AID 981); conditions: LYMP2-010 lymphoblastoid cell viability, qHTS; series mostly up to 92.2 µM; further: potency means the concentration at half of the fitted maximal effect
How it was run: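 Acute toxicity is scored as a concentration-dependent loss of cellular ATP in human lymphoblastoid cells after 24 hr compound exposure in complete medium. Tetraoctylammonium bromide is the positive control.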

[11] = biological target: Thyroid hormone receptor beta (Homo sapiens) (UniProt P10828); assay: qHTS assay for small molecule agonists of thyroid hormone receptor beta signaling (AID 588545; calls by dose curve); conditions: TR-UAS-bla GripTite HEK 293, beta-lactamase ratio, agonist mode, 18 h; series mostly up to 76.7 µM
Chain of Thyroid hormone receptor beta (Homo sapiens) (P10828 whole entry, looked up): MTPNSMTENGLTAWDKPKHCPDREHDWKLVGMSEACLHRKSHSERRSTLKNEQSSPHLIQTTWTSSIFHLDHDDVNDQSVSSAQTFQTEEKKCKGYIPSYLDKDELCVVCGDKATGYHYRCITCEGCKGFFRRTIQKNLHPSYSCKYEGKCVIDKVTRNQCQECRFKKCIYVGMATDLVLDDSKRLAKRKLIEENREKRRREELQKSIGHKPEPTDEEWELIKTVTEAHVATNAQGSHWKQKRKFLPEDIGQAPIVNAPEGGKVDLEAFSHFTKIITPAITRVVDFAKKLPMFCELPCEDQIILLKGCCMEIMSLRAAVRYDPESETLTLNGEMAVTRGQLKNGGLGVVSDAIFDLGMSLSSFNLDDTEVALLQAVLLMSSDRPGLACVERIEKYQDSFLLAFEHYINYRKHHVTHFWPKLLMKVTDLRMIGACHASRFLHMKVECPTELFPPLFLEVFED
How it was run: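 Agonist activity was read as beta-lactamase CCF4 fluorescence (405 ex, 460/530 em), scaled between DMSO (0%) and 10 nM T3 (100%), then Hill-fitted for EC50 and efficacy. HEK 293 TR-UAS-bla cells in 2% charcoal/dextran FBS medium were exposed 18 h at 37 C.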

[12] = qHTS assay for small molecule disruptors of the mitochondrial membrane potential - 1 hr assay (AID 651754; calls by dose curve; further: on the % scale 0 is the no-effect control and ±100 the full control effect; nearly all actives have a fitted effect of over 35% in size); conditions: series mostly up to 92.2 µM
How it was run: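 Steps: seed HepG2 cells and let attach overnight; pin-transfer compound or vehicle; incubate 1 hr at 37C; add Mito-MPS dye for 30 min; read two-channel fluorescence for monomer and aggregate forms.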

[13] = qHTS assay for small molecule disruptors of the mitochondrial membrane potential - 5 hr assay (AID 651755; calls by dose curve; further: on the % scale 0 is the no-effect control and ±100 the full control effect; nearly all actives have a fitted effect of over 40% in size); conditions: JC-1-type ratio dye; series mostly up to 92.2 µM
How it was run: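 HepG2 cells, attached overnight at 37C, were exposed to compound or DMSO for 5 hr at 37C, 5% CO2. Mito-MPS dye was then added for 30 min, and fluorescence read at 490/535 nm (monomers) and 540/590 nm (aggregates).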

[14] = qHTS assay for small molecule agonists of the antioxidant response element (ARE) signaling pathway measured by Nrf2-dependant transcriptional activity (AID 720636; active means well fitted curve in the direction sought with a large enough effect in the repeat runs; an effect the other way counts as inactive or inconclusive; further: potency means the concentration at half of the fitted maximal effect); conditions: ARE-luc HepG2, Nrf2 luciferase reporter, 16 h; series mostly up to 92.4 µM
How it was run: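 Attachment 6 hr at 37 C, then compound versus DMSO vehicle for 16 hr in ARE-luc HepG2 cells (1% dialyzed FBS); luminescence recorded 30 min after ONE-Glo addition at room temperature.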

[15] = biological target: Nuclear receptor subfamily 1 group I member 2 (Rattus norvegicus) (UniProt Q9R1A7); assay: qHTS assay for small molecule activators of the rat pregnane X receptor (rPXR) signaling pathway (AID 651751; call rule not given here; further: 0% is about no effect); conditions: rPXR reporter cells, luciferase (One-Glo), 24 h
Chain of Nuclear receptor subfamily 1 group I member 2 (Rattus norvegicus) (Q9R1A7 whole entry, looked up): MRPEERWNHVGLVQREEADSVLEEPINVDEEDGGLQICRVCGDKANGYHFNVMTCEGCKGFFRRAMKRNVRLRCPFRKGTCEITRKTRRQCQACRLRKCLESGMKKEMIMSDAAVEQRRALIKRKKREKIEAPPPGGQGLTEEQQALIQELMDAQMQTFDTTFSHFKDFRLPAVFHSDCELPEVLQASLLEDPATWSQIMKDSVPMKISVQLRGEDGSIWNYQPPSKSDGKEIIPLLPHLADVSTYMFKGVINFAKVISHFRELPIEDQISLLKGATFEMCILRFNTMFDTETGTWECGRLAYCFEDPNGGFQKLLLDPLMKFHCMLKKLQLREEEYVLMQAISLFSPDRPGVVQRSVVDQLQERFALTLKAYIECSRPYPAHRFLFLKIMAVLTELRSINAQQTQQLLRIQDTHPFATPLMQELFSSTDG

[16] = Cell Viability - SH-SY5Y (AID 544); conditions: SH-SY5Y neuroblastoma cell viability; viability change, negative = cytotoxic: at 92.2 µM (top of the series)
How it was run: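 Cytotoxicity is scored as a concentration-dependent fall in intracellular ATP in human SH-SY5Y cells treated 40 hr in complete culture medium. Potency is expressed as AC50 from a Hill equation fit.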

[17] = Cell Viability - LYMP2-001 (AID 921); conditions: LYMP2-001 lymphoblastoid cell viability; series mostly up to 92.2 µM;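 further: 0% = DMSO only and full inhibition = tetraoctylammonium bromide control wells; nearly all actives have a fitted effect of over 70% in size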
How it was run: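 Human lymphoblastoid LYMP2-001 cells, 2500 per well, in complete medium, treated 24 h at 37 C. Viability from cellular ATP by CellTiter-Glo luminescence; AC50 from Hill-equation fits of qHTS concentration-response.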

[18] = MultiTox-Fluor Cytotoxicity Assay - LYMP1-002 - Dead Cells (AID 960); conditions: LYMP1-002 lymphoblastoid cells, dead-cell protease fluorescence; series mostly up to 46.1 µM;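 further: cells exposed to compound for 16 h at 37 °C; 0% = DMSO and 100% = tetraoctylammonium bromide; nearly all actives have a fitted effect of over 60% in size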
How it was run: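 Acute cytotoxicity in a human lymphoblastoid line is scored as rising dead-cell protease signal after 16 hr exposure at 37 C, measured fluorometrically (485/520).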

[19] = qHTS assay for small molecule agonists of retinoid X receptor alpha signaling (AID 588544; calls by dose curve); conditions: HEK293T RXRa-UAS-bla, beta-lactamase reporter, 18 h; 530 nm emission
[20] = biological target: Retinoic acid receptor RXR-alpha (Homo sapiens) (UniProt P19793); assay: as above; conditions: HEK293T RXRa-UAS-bla, beta-lactamase reporter, 18 h; series mostly up to 76.7 µM
Chain of Retinoic acid receptor RXR-alpha (Homo sapiens) (P19793 whole entry, looked up): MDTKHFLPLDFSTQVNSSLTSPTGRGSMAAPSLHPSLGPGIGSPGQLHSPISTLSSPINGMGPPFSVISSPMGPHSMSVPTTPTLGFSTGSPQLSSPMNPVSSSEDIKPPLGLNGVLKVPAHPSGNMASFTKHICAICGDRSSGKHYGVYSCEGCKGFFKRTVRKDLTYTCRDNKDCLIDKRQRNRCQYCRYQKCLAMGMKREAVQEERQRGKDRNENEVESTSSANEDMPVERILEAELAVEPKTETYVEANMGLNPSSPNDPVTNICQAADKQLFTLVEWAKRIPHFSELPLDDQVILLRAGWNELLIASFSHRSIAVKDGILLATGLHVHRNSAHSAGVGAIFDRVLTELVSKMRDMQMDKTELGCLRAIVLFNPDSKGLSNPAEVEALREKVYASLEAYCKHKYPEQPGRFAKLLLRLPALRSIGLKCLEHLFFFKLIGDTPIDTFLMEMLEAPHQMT

CC/C=C/C/C=C/C/C=C/CCCCCCCC(=O)OCC
active: Potency [5] 31.6 µM | Potency [6] 39.8 µM | Potency [7] 39.8 µM | Potency [8] 31.6 µM | Potency [9] 39.8 µM | Potency [10] 25.1 µM | Potency [14] 66.8 µM
inactive: Potency [1] > 92 µM | Potency [2] > 92 µM | activity change, negative = cytotoxicity [3] -12.6% | Potency [4] | Potency [11] | Potency [12] | Potency [13] | max response [15] 2.44%

CC(=O)CC(=O)Nc1ccccc1
6.79% and 6.65%: max response [19]
inactive: Potency [1] > 92 µM | Potency [2] > 92 µM | activity change, negative = cytotoxicity [3] -10.9% | Potency [16] | Potency [4] | Potency [17] | Potency [18] | Potency [5] | Potency [6] | Potency [7] | Potency [8] | Potency [9] | Potency [20] | Potency [11] | Potency [12] | Potency [13] | Potency [14] | max response [15] 8.9% and 1.01%

Cc1cc(=O)oc2cc(O)cc(O)c12
inactive: Potency [1] > 92 µM | Potency [2] > 92 µM | activity change, negative = cytotoxicity [3] -0.482% | Potency [16] | Potency [4] | Potency [17] | Potency [18] | Potency [5] | Potency [6] | Potency [7] | Potency [8] | Potency [9] | Potency [10] | Potency [11] | Potency [14] | max response [15] -2.67%

OCC(CO)(CBr)CBr
inactive: Potency [1] > 92 µM | Potency [2] > 92 µM | activity change, negative = cytotoxicity [3] -2.21% | Potency [16] | Potency [4] | Potency [17] | Potency [18] | Potency [5] | Potency [6] | Potency [7] | Potency [8] | Potency [9] | Potency [10] | Potency [20] | Potency [11] | Potency [12] | Potency [13] | Potency [14] | max response [15] 4.89% and 3.86%
0.243% and -1.22%: max response [19]

C=CC(C)(O)CCCC(C)CCCC(C)CCCC(C)C (configuration not stated)
-17.1%: max response [19]
inactive: Potency [1] > 92 µM | Potency [2] > 92 µM | activity change, negative = cytotoxicity [3] -17.1% | Potency [16] | Potency [4] | Potency [17] | Potency [18] | Potency [6] | Potency [7] | Potency [8] | Potency [9] | Potency [10] | Potency [20] | Potency [11] | Potency [14] | max response [15] 4.48%

C=C(C#N)C(=O)OCC
inactive: Potency [1] > 92 µM | Potency [2] > 92 µM | activity change, negative = cytotoxicity [3] -3.66% | Potency [16] | Potency [4] | Potency [17] | Potency [18] | Potency [5] | Potency [6] | Potency [7] | Potency [8] | Potency [9] | Potency [10] | Potency [20] | Potency [11] | Potency [12] | Potency [13] | Potency [14] | max response [15] -1.42%
6.28%: max response [19]
